Compound activity deposited in PubChem BioAssay by National Center for Advancing Translational Sciences (NCATS).
HCV inh: qHTS Assay for Inhibitors of Hepatitis C Virus (HCV) | Huh7.5.1 HCVcc-Cre infection, luciferase reporter, 44 h | Potency, µM (highest dose often 41.8 µM), inactives show top-dose activity change, negative = inhibition, actives largely listed as inhibitors | 3.4% of 340,000 active; further: potency means the concentration at half of the fitted maximal effect
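Antiviral activity was scored by luciferase reporter output from cells infected with HCVcc-Cre (~0.5 moi) in presence of compound, 44 h infection period, cells seeded 1,000/well 4 h prior.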
HCMV inh: qHTS Assay for inhibitors of the human cytomegalovirus (HCMV); activity change, negative = inhibition, % at 57.5 µM; AID 1259415, 2018; 4.5% of 410,000 active; HFF cells, HCMV-luciferase reporter, 72 h; active compounds read low; in the data active means activity change below about -60%; inconclusive means no clear call, values can overlap the other calls; inactive means above about -39%
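Luciferase read-out from HCMV-luciferase-infected HFFs (MOI 1 PFU/cell) 72 h post infection at 37C; compounds added after 16 h cell attachment; activity normalized between buffer-only basal and Salinomycin (10uM) inhibitor controls.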
Pf growth 48h: Primary qHTS for delayed death inhibitors of the malarial parasite plastid, 48 hour incubation | P. falciparum luciferase growth in erythrocytes, 48 h | Potency, µM (titrated, usually from 28.7 µM), for the others: at the highest dose activity change, negative = inhibition, usual class: inhibitors | 5.9% of 310,000 active; further: potency means the concentration at half of the fitted maximal effect
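Here the parasites carry a stable luciferase gene and grow inside erythrocytes in Albumax-based RPMI medium with compound for one erythrocytic cycle. Activity is scored as loss of luminescent signal.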
Pf growth 96h: Primary qHTS for delayed death inhibitors of the malarial parasite plastid, 96 hour incubation | P. falciparum luciferase reporter growth, 96 h | Potency, µM (doses to about 28.7 µM), without a hit: at the highest dose activity change, negative = inhibition, usual class: inhibitors | 6.9% of 320,000 active | AID 504834, 2011; further: potency means the concentration at half of the fitted maximal effect
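Delayed-death screen, second-generation endpoint: infected erythrocytes, 2% hematocrit, 0.05% parasitemia final; 96 hours at 37 C, 5% CO2; luciferase detection reagent; luminescence decrease equals reduced growth.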
Numbers without * were called inactive; ? = inconclusive; nt = no result shown. In the library only some 13% were active in any assay of this set; here they are far more common. Unless noted, the call rests on the fitted dose curve; in most records, active means well fitted inhibition curve with a large enough effect; inconclusive means small, poorly fitted or top-dose-only effect, or another doubt; inactive means no such curve, though single readings can be large or run the other way. On the % scale 0 is the no-effect control and ±100 the full control effect.

SMILES	HCV inh	HCMV inh	Pf growth 48h	Pf growth 96h
Cc1nnc2c(N3CCN(CCO)CC3)nc3ccccc3n12	-1%	45	-25%	13µM*
CC1CN(C)C(C)C/C1=N\Oc1ccc([N+](=O)[O-])cc1 (centres undefined)	?	-25	20%	1µM*
CC1CCN(CC2CCN(C(=O)NCc3ccc(F)cc3)CC2)CC1	nt	11	nt	nt
CN(C)c1ccc(S(=O)(=O)N2CCCCC2)cc1NC(=O)CN1C(=O)NC2(CCCC2)C1=O	-62%	2	13µM*	?
CC1CN(S(=O)(=O)c2cccc(C(=O)OCCOc3ccccc3)c2)CC(C)O1 (centres undefined)	?	-13	?	?
COc1ccc(C(=O)Nc2ccc(Cl)cc2C(=O)N2CCCC(C)C2)cc1 (centres undefined)	?	-100*	nt	-16%
ClCC1=Nc2cccc3cccc(c23)N1	nt	nt	4.1µM*	4.7µM*
O=C(CCn1cnc2ccccc2c1=O)Nc1ccc(Cl)c(Cl)c1	-9%	-74*	nt	50%
COc1ccc(-n2c(C)cc(C(=O)CN3C(=O)NC4(CCCc5sccc54)C3=O)c2C)cc1 (centres undefined)	?	-39	?	4.7µM*
CCOC(=O)Cn1c(=O)oc2cc(S(=O)(=O)Nc3cc(OC)cc(OC)c3)ccc21	nt	19	nt	nt
NC(=O)Cn1c(=O)n(CCCCCC(=O)NCc2ccccc2Cl)c(=O)c2sccc21	nt	-23	nt	nt
CC(C)(C)N(C(=O)Cn1nnc(-c2ccc(F)cc2)n1)C(C(=O)NC1CCCC1)c1ccncc1 (centres undefined)	5%	-34	?	8.3µM*
O=C(NCCCn1ccnc1)c1ccc(N2CCCCCC2)c([N+](=O)[O-])c1	-11%	-61*	?	?
COc1cccc(C(=O)NNC(=O)C(=O)N2CCCCC2)c1	11%	-67*	2%	4%
O=C(CCC1CCCCC1)Nc1cc(Cl)ccc1N1CCOCC1	?	-21	?	?
CCN(CC)S(=O)(=O)c1ccc(OC)c(NS(=O)(=O)Cc2ccccc2)c1	-4%	-20	-9%	12µM*
O=C(CN1C(=O)C(c2ccc(F)cc2)=NC12CCCC2)Nc1ccc(F)cc1	2.5µM*	-78*	0%	11%
Cc1occc1-c1nnc(SCC(=O)Nc2ccccc2)n1CCc1ccccc1	5%	33	?	-11%
Cc1ccc(CCNC(=O)C2CCN(c3nnc(C)c4c(C)n(-c5ccccc5)nc34)CC2)cc1	nt	0	nt	nt
N#Cc1c(-c2cccs2)cc(-c2ccccn2)nc1N	?	10	-6%	9.3µM*
COc1ccccc1/C=N/N1C(=O)C(CC(=O)Nc2ccc([N+](=O)[O-])cc2OC)SC1=Nc1cccc(C)c1C (centres undefined)	nt	?	3.7µM*	?
Cc1cccc(-n2c(Cc3ccccc3)nnc2SCc2ccc([N+](=O)[O-])cc2)c1	?	-70*	?	7.4µM*
COC(=O)c1sc(-c2ccccc2)cc1NC(C)=O	8.9µM*	47	-2%	56%
CCS(=O)(=O)N1CCC(C(=O)NCc2ccc3c(c2)OCO3)CC1	14%	20	15%	26%
COCCNC(=O)CCc1nnc(Cc2ccc(-c3ccccc3)cc2)o1	10%	19	1%	12µM*
SMILES	HCV inh	HCMV inh	Pf growth 48h	Pf growth 96h
Cc1ccc(NC(=S)NC(=O)C2CC2)cc1Cl	-10%	27	-26%	9.3µM*
COCCCn1c(SCCc2ccccc2)nc2cc(OC)c(OC)cc2c1=N	13µM*	-18	12µM*	9.3µM*
O=C(c1cccc(S(=O)(=O)NCc2ccccc2)c1)N1CCN(c2ccccc2)CC1	?	-29	nt	nt
CCc1ccccc1N(C)S(=O)(=O)c1cc(-c2cc(C)no2)ccc1OC	14µM*	-33	?	?
CCN(CC)C(=O)Cn1cc(SCC(=O)Nc2cccc(F)c2)c2ccccc21	nt	-3	nt	nt
Cc1ccc(C)c(-n2c(-c3ccc(Br)cc3)csc2=NC(=O)c2ccccc2F)c1	3.2µM*	-27	0.41µM*	0.23µM*
COc1ccc(CCNC(=O)Cn2c(=O)c3sccc3n(CC(=O)Nc3cccc(C(F)(F)F)c3)c2=O)cc1OC	nt	-3	nt	nt
Cc1cccc(NC(=O)c2cc3c(s2)-c2c(C)cccc2OC3)n1	?	?	39%	64%
CCOc1ccc(NC(=O)CN2C(=O)C(c3ccc(Cl)cc3)=NC2(C)C)cc1	nt	-1	nt	nt
COc1ccc(C(=O)Nc2nnc(S(=O)(=O)N3CCN(c4ccc(C)cc4)CC3)s2)cc1	nt	16	nt	nt
O=C(Nc1ccccn1)C12CC3CC(CC(C3)C1)C2	10%	-22	13µM*	nt
N#Cc1ccc(S(=O)(=O)N2CCC(Oc3cccc(C(F)(F)F)c3)CC2)cc1	nt	-19	nt	nt
O=[N+]([O-])c1ccc(NN=Cc2cccc(O)c2)nc1	?	40	nt	nt
CC(=O)c1ccc(NC(=O)CSc2nccn2Cc2ccc3c(c2)OCO3)cc1	nt	38	nt	nt
NS(=O)(=O)c1ccc(CCNC(=O)c2cccc3ccccc23)cc1	14%	1	2%	-11%
O=C(CNc1cccc([N+](=O)[O-])c1)N/N=C/c1ccc(F)cc1	-5%	-63*	?	-16%
COc1ccc(C(=O)Nc2ccc(C)cn2)c(OC)c1	10µM*	-76*	32%	3%
CCOC(=O)N1CCC(NC(=O)Cn2cc3c(n2)CCC(C)C3)CC1 (centres undefined)	-4%	-4	-8%	48%
COc1cccc(-c2cc(C(=O)Nc3c(C)nn(Cc4ccccc4C)c3C)no2)c1	?	-17	5.2µM*	25%
Cc1cccc(NS(=O)(=O)c2cc(C(=O)N3CCN(C)CC3)ccc2C)c1	16%	-18	nt	9.3µM*
CN1CCNC(=O)C1CC(=O)NCCc1ccccc1F (centres undefined)	8%	-17	43%	13µM*
Cc1ccccc1SCC(=O)OCC(=O)Nc1sccc1C(N)=O	11%	-14	-4%	-19%
O=[N+]([O-])c1ccc(/C=N/NC(=S)Nc2ccccc2)o1	-10%	-26	5%	-14%
O=C(c1ccco1)N1CCN(C(c2ccc(F)cc2)c2nnnn2Cc2cccs2)CC1 (centres undefined)	1%	-1	?	0.93µM*
CCN(Cc1nc2cc(Cl)ccc2c(=O)[nH]1)C(=O)c1nn(C)c(=O)c2ccccc12	11%	0	8.3µM*	?
O=C(CCl)Nc1cccc(S(=O)(=O)NC2=NCCC2)c1	13µM*	-100*	3.3µM*	4.7µM*
